Columns and labels:
[1] = tested on: P. falciparum NF54-pfs16-GFP early (I-III) stage gametocytes; assay: relative % inhibition of viable gametocyte number; higher = more gametocytocidal; details: stage: early (I-III) gametocyte, incubation 72 h
Summary of the method: (§1)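 Early-stage (I/IIa, day 2) or late-stage (day 8) NF54 pfs16-GFP gametocytes were isolated by magnet and plated in 384-well poly-D-lysine imaging plates at 10% parasitaemia and 0.1% haematocrit, with compound in duplicate at 5 or 0.5 µM. After 72 h at 37°C under 5% CO2 and 5% O2, MitoTracker Red was added overnight. Confocal imaging scored elongated GFP objects whose MitoTracker signal passed a cut-off as viable gametocytes. Relative inhibition was normalised against vehicle and positive-control wells on the same plate.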

[2] = tested on: P. falciparum NF54-pfs16-GFP late (IV-V) stage gametocytes; assay: as above; details: stage: late (IV-V) gametocyte, incubation 72 h
Summary of the method: as §1

| Compound | relative % inhibition ([1]; 0.5 µM) | relative % inhibition ([1]; 5 µM) | relative % inhibition ([2]; 0.5 µM) | relative % inhibition ([2]; 5 µM) |
| --- | --- | --- | --- | --- |
| O=C(CCc1ccco1)NC1CCN(CC2(c3ccc(Cl)cc3)CCC2)CC1 | -4.87% | 91.7% | 21.7% | 82.2% |
| CCCc1cc(O)c2c3c(c(=O)oc2c1)CN(C)CC3 | 38.5% | 91.6% | 38.3% | 49.1% |
| CCOc1cc(CNC(C)C(O)c2ccccc2)cc(Cl)c1OCC (stereo not drawn) | -15.8% | -1.9% | 32.7% | 74.4% |
| Oc1ccc(Br)cc1CN1CCN(Cc2ccc(Cl)cc2)CC1 | 12.1% | 88.4% | 26.8% | 31% |
| Oc1ccc(C(=C(Cl)Cl)c2ccc(O)cc2)cc1 | -6.22% | 29.1% | -1.73% | -7.57% |
| Oc1ccc(Br)cc1CN1CCN(Cc2cccc(F)c2)CC1 | -1.27% | 63.9% | 50.4% | 95.9% |
| CCOc1c(Cl)cc(CNC(C)C(O)c2ccccc2)cc1OC (stereo not drawn) | -16.9% | 71.9% | -0.71% | 31.3% |
| CCCCCCc1cc(O)c2c3c(c(=O)oc2c1)CCC(C)C3 (stereo not drawn) | -14.4% | 86.1% | 69.5% | 98.9% |
| CN(N=O)C1=C(NC2CCCCC2)C(=O)c2ccccc2C1=O | 34.8% | 10.4% | 20.6% | 38.1% |
| COc1cc(CNCCc2ccc(Cl)cc2)cc(OC)c1O | 9.61% | 87.4% | -10.8% | 3.51% |
| C=CC12CCN(CC1)C(C(O)c1ccnc3ccc(OC)cc13)C2 (stereo not drawn) | 91.6% | 75.8% | 37.9% | 36.1% |
| COc1ccc(CN2CCN(Cc3ccccc3)CC2)c(O)c1 | -13.8% | -3.4% | 12.2% | 7.95% |

Reference: the supplement of paper PMC3842684
